Holding throughout (assay): glycan array binding signal (z-score within array); higher = stronger binding
What all share (details): glycan notation: IUPAC condensed, linker removed

Experiment [1] concerns the target Fuc(a1-2)Gal(b1-3)GlcNAc(b1-2)Man(a1-3)[Fuc(a1-2)Gal(b1-3)GlcNAc(b1-2)Man(a1-6)]Man(b1-4)GlcNAc(b1-4)GlcNAc. In outline: (§1)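 Glycan array data were curated from 3228 arrays in the Consortium for Functional Glycomics database and kept only where the protein sequence was available. Glycan names were converted to IUPAC-condensed notation, and columns mapping to the same glycan were averaged. The binding signal is a within-array Z-score, averaged across arrays of the same protein sequence at different concentrations or buffers and across linkers. Negative Z-scores can be read as non-binding.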

Experiment [2] addresses Fuc(a1-2)Gal(b1-3)GlcNAc(b1-3)[Fuc(a1-2)Gal(b1-3)GlcNAc(b1-6)]GalNAc. The essentials:
as §1

The target in experiment [3] is Fuc(a1-2)[Gal(a1-3)]Gal(b1-3)GalNAc. In outline: as §1
Experiment [4] addresses Fuc(a1-2)[Gal(a1-3)]Gal(b1-4)[Fuc(a1-3)]GlcNAc(b1-3)GalNAc. The essentials: as §1
In experiment [5] the target is Fuc(a1-2)[GalNAc(a1-3)]Gal(b1-4)GlcNAc(b1-2)Man(a1-3)[Fuc(a1-2)[GalNAc(a1-3)]Gal(b1-4)GlcNAc(b1-2)Man(a1-6)]Man(b1-4)GlcNAc(b1-4)[Fuc(a1-6)]GlcNAc. In outline:
as §1

Experiment [6] has as its target Fuc(a1-2)[GalNAc(a1-4)]Gal(b1-4)GlcNAc. In outline:
as §1

Experiment [7] deals with Gal(a1-3)Gal(b1-3)GlcNAc(b1-6)GalNAc. In outline: as §1
In another experiment the target is Gal(a1-3)Gal(b1-4)Glc. In outline:
as §1

Experiment [8] deals with Gal(a1-4)Gal(b1-3)GlcNAc(b1-2)Man(a1-3)[Gal(a1-4)Gal(b1-3)GlcNAc(b1-2)Man(a1-6)]Man(b1-4)GlcNAc(b1-4)GlcNAc. In outline:
as §1

The target of experiment [9] is Gal(a1-4)Gal(b1-4)GlcNAc(b1-2)Man(a1-3)[Gal(a1-4)Gal(b1-4)GlcNAc(b1-2)Man(a1-6)]Man(b1-4)GlcNAc(b1-4)GlcNAc. In outline: as §1
Experiment [10] has as its target Gal(b1-3)GalNAc(b1-4)Gal(b1-4)Glc. The essentials:
as §1

Experiment [11] deals with Gal(b1-3)GlcNAc(b1-3)Gal(b1-4)GlcNAc(b1-2)Man(a1-3)[Gal(b1-3)GlcNAc(b1-3)Gal(b1-4)GlcNAc(b1-2)Man(a1-6)]Man(b1-4)GlcNAc(b1-4)GlcNAc. In outline: as §1
The target in experiment [12] is Gal(b1-3)[Fuc(a1-4)]GlcNAc(b1-2)Man(a1-3)[Gal(b1-3)[Fuc(a1-4)]GlcNAc(b1-2)Man(a1-6)]Man(b1-4)GlcNAc(b1-4)[Fuc(a1-6)]GlcNAc. In outline:
as §1

The target in experiment [13] is Gal(b1-3)[Fuc(a1-4)]GlcNAc(b1-6)GalNAc. The essentials: as §1
Experiment [14] has as its target Gal(b1-4)GlcNAc(b1-2)Man(a1-3)[GlcNAc(b1-4)][Gal(b1-4)GlcNAc(b1-2)Man(a1-6)]Man(b1-4)GlcNAc(b1-4)GlcNAc. In outline: as §1
The target of experiment [15] is Gal(b1-4)GlcNAc(b1-3)Gal(b1-4)GlcNAc(b1-2)Man(a1-3)[Gal(b1-4)GlcNAc(b1-3)Gal(b1-4)GlcNAc(b1-2)Man(a1-6)]Man(b1-4)GlcNAc(b1-4)GlcNAc. The essentials:
as §1

Experiment [16] addresses Gal(b1-4)GlcNAc(b1-3)Gal(b1-4)GlcNAc(b1-2)[Gal(b1-4)GlcNAc(b1-3)Gal(b1-4)GlcNAc(b1-6)]Man(a1-6)[Gal(b1-4)GlcNAc(b1-3)Gal(b1-4)GlcNAc(b1-2)Man(a1-3)]Man(b1-4)GlcNAc(b1-4)GlcNAc. In outline: as §1
Experiment [17] has as its target Gal(b1-4)GlcNAc(b1-3)Gal(b1-4)GlcNAc(b1-2)[Gal(b1-4)GlcNAc(b1-3)Gal(b1-4)GlcNAc(b1-6)]Man(a1-6)[Gal(b1-4)GlcNAc(b1-3)Gal(b1-4)GlcNAc(b1-2)Man(a1-3)]Man(b1-4)GlcNAc(b1-4)[Fuc(a1-6)]GlcNAc. In outline:
as §1

The target in experiment [18] is Gal(b1-4)GlcNAc(b1-3)Gal(b1-4)GlcNAc(b1-3)Gal(b1-4)GlcNAc(b1-3)Gal(b1-4)GlcNAc(b1-2)Man(a1-3)[Gal(b1-4)GlcNAc(b1-3)Gal(b1-4)GlcNAc(b1-3)Gal(b1-4)GlcNAc(b1-3)Gal(b1-4)GlcNAc(b1-2)Man(a1-6)]Man(b1-4)GlcNAc(b1-4)[Fuc(a1-6)]GlcNAc. In outline: as §1
For experiment [19], the target named is Gal(b1-4)GlcNAc(b1-3)Gal(b1-4)GlcNAc(b1-3)Gal(b1-4)GlcNAc(b1-3)Gal(b1-4)GlcNAc(b1-2)[Gal(b1-4)GlcNAc(b1-3)Gal(b1-4)GlcNAc(b1-3)Gal(b1-4)GlcNAc(b1-3)Gal(b1-4)GlcNAc(b1-6)]Man(a1-6)[Gal(b1-4)GlcNAc(b1-3)Gal(b1-4)GlcNAc(b1-3)Gal(b1-4)GlcNAc(b1-3)Gal(b1-4)GlcNAc(b1-2)Man(a1-3)]Man(b1-4)GlcNAc(b1-4)[Fuc(a1-6)]GlcNAc. In outline: as §1
In experiment [20] the target is Gal(b1-4)GlcNAc(b1-3)Gal(b1-4)GlcNAc(b1-3)Gal(b1-4)GlcNAc(b1-3)Gal(b1-4)GlcNAc(b1-3)Gal(b1-4)GlcNAc(b1-2)[Gal(b1-4)GlcNAc(b1-3)Gal(b1-4)GlcNAc(b1-3)Gal(b1-4)GlcNAc(b1-3)Gal(b1-4)GlcNAc(b1-3)Gal(b1-4)GlcNAc(b1-6)]Man(a1-6)[Gal(b1-4)GlcNAc(b1-3)Gal(b1-4)GlcNAc(b1-3)Gal(b1-4)GlcNAc(b1-3)Gal(b1-4)GlcNAc(b1-3)Gal(b1-4)GlcNAc(b1-2)Man(a1-3)]Man(b1-4)GlcNAc(b1-4)[Fuc(a1-6)]GlcNAc. The essentials:
as §1

The target of experiment [21] is Gal(b1-4)GlcNAc(b1-3)Gal(b1-4)GlcNAc(b1-3)[Gal(b1-4)GlcNAc(b1-3)Gal(b1-4)GlcNAc(b1-6)]GalNAc. In outline: as §1
Experiment [22] addresses Gal(b1-4)GlcNAc(b1-3)Gal(b1-4)GlcNAc(b1-6)[Gal(b1-3)]GalNAc. The essentials:
as §1

Only a selection was taken, and the strongest signals are over-represented in it overall.

B1: GS14009A-pdi-495-27-495 (Parabacteroides distasonis) (protein)
chain: FEEVNTDPDSPTDVPTTNLLAYSLYYTSYRLYDRWFAMDEPMTFCGYASKMTYIDESRYNFRTGVQDTNWEYLYRILNNLKDIEKRATFNETPNMLNVSKVMQVHLMQVATDRWRDVPYTDAAKMTDGILQPKYDKQEDIYPGLLATLKEAADGFADGGSDDLGEGDLLFGGDIEKWQRYCNSMRLRLAMRISEVSPALAKETVEEVMGNPTKYPIMESNDDNAFFWWIGTDPNYYEPMADGYRTRKTEYCAADVIVDHMNTREDPRRSSYFQPTKESVEAGEPKYVGYTIGAKANAVASKYSIWGARFFTDLAGFSPYMRVAEPWFCVAEASMLGWNTGISAEDAYNKAVTYSMEENSVSAEDIADYLANAGKFTNDKKQIYYEEWVAMFKQGMEGWSLYRRTGVPDNLYPAPGRPANYSNHNVPPFRSPYPDKERNLNNANCAPFDAEVVDNLWGKQMWWDTRTGVH
With B1, the “glycan array binding signal (z-score)” value in experiment [1] is 2.57; in experiment [2] it was -0.336; in experiment [3] it was 0.023; in [4] it was -0.109; in [5] it was 2.8; in experiment [6], -0.532. Moreover, the “glycan array binding signal (z-score)” value in experiment [7] was -0.003; in the experiment with Gal(a1-3)Gal(b1-4)Glc, -0.017; in experiment [8], 2.33; in experiment [9] it was 2.23; in experiment [10], 0.001; in [11], 4.58. Further, the “glycan array binding signal (z-score)” value in experiment [12] was found to be 1.2; in experiment [13], 0.634; in experiment [14], 15.2; in [15], 0.299; in experiment [16], 10.6; in experiment [17], 0.552. The “glycan array binding signal (z-score)” value in experiment [18] was 0.445; in experiment [19] it was 7.28; in [20] it was 3.33; in experiment [21] it was 0.573; in experiment [22], -0.044.
